Assay outcomes: PubChem, National Center for Advancing Translational Sciences (NCATS)
Rows were chosen to be rich in hits. Some 9.4% of all compounds tested hit in one or more screens of this group.
AMA1-RON2 inh – AMA1-RON2 (P. falciparum) interaction inhibition. 360,000 compounds, 0.2% hits. AlphaScreen AMA1-biotinylated RON2 peptide binding. Potency, µM (titrated, usually from 58.2 µM), for inactives: at the highest dose activity change, negative = inhibition, usual class: inhibitors. AID 720542;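 also: 0% = vehicle wells and -100% = peptide control; nearly all actives have a fitted effect of over 45% in size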
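AMA1 (3D7) with his tag at 25 nM final met compounds first, then biotinylated RON2 peptide at 25 nM; detection used donor plus acceptor beads, 10 µg/mL apiece, read by AlphaScreen after 30 min at room temperature.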
Pf growth 96h – P. falciparum growth inhibition at 96 hour, primary screen for plastid delayed-death inhibitors | P. falciparum luciferase reporter growth, 96 h | Potency, µM (highest dose often 28.7 µM), for inactives: at the top dose activity change, negative = inhibition, usual class: inhibitors | 320,000 compounds, 6.9% hits; also: % is scaled to controls: 0 for no effect and ±100 for the full control effect
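P. falciparum expressing integrated firefly luciferase grown in erythrocytes (2% hematocrit, 0.05% parasitemia final) with compounds for 96 hours at 37 C, 5% CO2. Growth inhibition read as loss of luminescence after adding luciferase detection reagent.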
SARS PLP yeast – blocks SARS-CoV papain-like protease in a yeast assay; S. cerevisiae expressing SARS-CoV PLpro, growth rescue; Potency, µM (series often up to 32.9 µM), for the others: at the highest dose activity, positive = growth rescue, usual class: activators; 330,000 compounds, 0.19% hits; AID 485353; calls by dose curve; also: 0% is about no effect; nearly all actives have a fitted effect of over 55% in size
Pf growth 48h – P. falciparum growth inhibition at 48 hours (one generation); Potency, µM (top dose mostly 28.7 µM), inactives show at the top dose activity change, negative = inhibition, usual class: inhibitors; P. falciparum luciferase growth in erythrocytes, 48 h; 310,000 compounds, 5.9% hits; also: % is scaled to controls: 0 for no effect and ±100 for the full control effect
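Growth was read as firefly luciferase luminescence after a 48 h, 37 C, 5% CO2 exposure of compounds to reporter-bearing P. falciparum cultures (0.1% parasitemia, 2% hematocrit final) in Albumax-supplemented RPMI 1640.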
Numbers without * were called inactive; i = inactive; u = inconclusive; x = no result shown; [ ] = remark or other dose. Unless noted, calls follow the shape of the dose curve; as a rule, active = well fitted curve in the direction sought with a large enough effect; inconclusive = small, poorly fitted or top-dose-only effect, or another doubt; inactive = no such curve, though single readings can be large; an effect the other way counts as inactive or inconclusive. Potency is read from the fitted curve at half-maximal effect.

SMILES	AMA1-RON2 inh	Pf growth 96h	SARS PLP yeast	Pf growth 48h
CNC(=S)NNC(=O)COc1ccccc1C	0%	7%	-8%	-12%
CC(C)(C)c1ccc(O)c(CN2CCN(c3ccccc3)CC2)c1	-2%	1%	-5%	2.1µM*
Cc1ccc(C(=O)COC(=O)CCc2ccc(S(=O)(=O)N3CCCCC3)cc2)cc1	-2%	0%	u	4%
COc1cccc(NC(=O)[C@@H](NC(=O)N2C[C@H]3C[C@@H](C2)c2cccc(=O)n2C3)C(C)C)c1	-1%	8%	-5%	17%
COc1cccc(C(=O)CSc2nnc(-c3ccco3)n2CC2CCCO2)c1 (centres undefined)	-7%	46%	-1%	8%
NC(=O)CNC(=O)[C@@H]1CC2(CC(c3cccc([N+](=O)[O-])c3)=NO2)CN1C(=O)c1ccccc1 (some centres undefined)	3%	u	10%	3%
CC(=O)N1CCN(c2ccccc2NC(=O)c2ccc(C#N)cc2F)CC1	3%	-20%	1%	-3%
O=C(c1cccs1)N1N=C(c2ccccc2)CC1c1ccccc1O (centres undefined)	1%	19%	0%	3.3µM*
COc1ccc2[nH]c3c(c2c1)CCN1C(=O)N([C@@H](C)C(=O)NCc2ccccc2OC)C(=O)[C@]31C	-18%	7.4µM*	-1%	4.1µM*
CCOC(=O)c1c(C)[nH]c(C=Nc2ccccc2)c1O	x	9.3µM*	3%	-1%
Cc1cccc(NC(=O)c2cc(-c3cc(C)cc(C)c3O)n[nH]2)c1	140%	u	0%	u
CC(C)(C)SCCNC(=O)c1ccc(Cl)c(S(=O)(=O)N2CCOCC2)c1	42%	x	x	x
NC(=O)C(CC(=O)O)NC(=O)[C@@H]1CCCCNc2c(I)cc([N+](=O)[O-])cc2C(=O)N[C@@H](CO)C(=O)NCC(=O)N1 (some centres undefined)	x	-2%	7%	13%
CCCC(O)(CCC)C(=O)NN(C(=O)CCl)c1ccccc1	3%	-94%	-16%	u
COc1ccc(-n2nc3c(c2NC(=O)C(C)Cl)CSC3)cc1 (centres undefined)	5%	-18%	-7%	-4%
COc1ccc(S(=O)(=O)N2CCCCCC2)cc1C(=O)NCCc1ccccc1	77%	u	-4%	u
O=Nc1ccc(O)c2ncccc12	-21%	3.3µM*	0%	1.5µM*
CCOc1ccc(CNC(=O)CCS(=O)(=O)Cc2ccccc2C)cc1OC	0%	9.3µM*	0%	u
COC(=O)[C@@H]1C[C@H]2CC[C@H](O)C[C@H]2N1Cc1ccccc1OS(=O)(=O)c1ccc(C)cc1	-1%	u	1%	10µM*
O=C1CN(C(=O)CSc2nnc(Nc3ccccc3)s2)c2ccccc2N1	-5%[11.6 µM]	u	-7%	-18%
CCOC(=O)N1CCN(c2c(N3CCN(c4cccc(C(F)(F)F)c4)CC3)c(=O)c2=O)CC1	-3%	-26%	3%	1%
CCOc1ccc(S(N)(=O)=O)cc1-c1nc2c(C(C)(C)C)nn(C)c2c(=O)[nH]1	1%	u	1%	u
CCCCn1c(N)c(N(CC)C(=O)c2cc(C)cc(C)c2)c(=O)[nH]c1=O	4%	-4%	1%	-8%
CCCCCc1cc(=O)oc2c(C(CCN3CCCCC3)c3ccc(OC)cc3)c(OC)cc(OC)c12 (centres undefined)	-22%	2.6µM*	-1%	3.3µM*
CCCn1c(=N)c(C(=O)NC2CCCC2)cc2c(=O)n3cccc(C)c3nc21	-1%	u	13%	1.9µM*
O=C(NC1CCCC1)C1CCN(S(=O)(=O)c2ccccc2)CC1	3%	2%	0%	u
O=C(C[n+]1cc(-c2ccccc2)n2c1CCCCC2)c1ccc(Cl)cc1	-15%	0.66µM*	-22%	1.5µM*
Cc1ccc(C(=O)Nc2cccnc2)cc1S(=O)(=O)N1CCCCC1	19%	2.1µM*	-1%	u
Nc1nonc1-c1nc2ccccc2n1CC(=O)NC1CCCC1	1%	10µM*	-5%	12%
